Laboratory results as given in PubChem BioAssay AID1159580 (chemical genetic matrix, 2015).
The campaign covered roughly 5,500 compounds. About 2,000 (36%) were called active. Roughly 18% stayed inconclusive and do not appear here. Rule as the data show it: active = normalized growth mostly below about 0.91 (no sharp cut-off); inconclusive = no clear call, values can overlap the other calls; inactive = mostly above about 0.92. The list shows a part of the results.

Experiment: chemical genetic growth profiling, strain panel (AID 1159580);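 also: tested at 20 µM; growth read once vehicle control cultures reached saturation at 30 °C; 1 = growth at the plate median or of vehicle wells; lower values mean less growth of the strain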
Settings: S. cerevisiae deletion strains, growth OD

Measured: normalized growth

CC(=O)O[C@@H]1CC2C(C)(C)[C@@H](O)CC[C@]2(C)C2CC[C@@]3(C)[C@H](c4ccoc4)OC(=O)[C@H]4O[C@]43[C@@]21C (stereo partly specified)
inactive: locus YJR043C, strain POL32, hits give low values 0.979 | locus YJR066W, strain TOR1, hits give low values 0.966 | locus YKL009W, strain mrt4, hits give low values 0.964 | locus YKL068W, hits give low values 1.01 | locus YKL085W, strain MDH1 (second series), hits give low values 1 | locus YKL085W, strain MDH1, hits give low values 1 | locus YKL160W, strain elf1, hits give low values 0.997 | locus YKR001C, strain vps1, hits give low values 1 | locus YKR026C, strain gcn3, hits give low values 1 | locus YKR091W, strain srl3, hits give low values 1 | locus YLL001W, strain dnm1, hits give low values 0.996 | locus YLL026W, hits give low values 0.997 | locus YLL041C, strain sdh2, hits give low values 0.997 | locus YLR027C, strain aat2, hits give low values 0.999 | locus YLR039C, strain RIC1, hits give low values 0.981 | locus YLR058C, strain SHM2, hits give low values 1 | locus YLR102C, strain apc9, hits give low values 1.01 | locus YLR113W, strain HOG1, hits give low values 0.968 | locus YLR221C, strain rsa3, hits give low values 0.987 | locus YLR258W, strain gsy2, hits give low values 1.01 | locus YLR262C, strain YPT6 (second series), hits give low values 0.967 | locus YLR262C, strain YPT6, hits give low values 0.974 | locus YLR268W, strain sec22, hits give low values 0.967 | locus YLR320W, strain mms22, hits give low values 0.989 | locus YLR330W, strain CHS5, hits give low values 0.999 | locus YLR342W, strain FKS1, hits give low values 0.992 | locus YLR357W, strain rsc2, hits give low values 1.03 | locus YLR370C, strain arc18, hits give low values 1.01 | locus YLR371W, strain rom2, hits give low values 1.03 | locus YLR384C, strain iki3, hits give low values 0.992 | locus YLR418C, strain cdc73, hits give low values 0.968 | locus YML016C, strain PPZ1, hits give low values 1.01 | locus YML032C, strain rad52, hits give low values 0.997 | locus YML120C, strain ndi1, hits give low values 1 | locus YML124C, strain tub3, hits give low values 1 | locus YMR058W, strain fet3, hits give low values 1.01 | locus YMR078C, strain ctf18, hits give low values 1.01 | locus YMR125W, strain sto1, hits give low values 1.02 | locus YMR129W, hits give low values 0.993 | locus YMR205C, strain PFK2, hits give low values 0.993 | locus YMR223W, strain ubp8, hits give low values 1.01 | locus YMR231W, strain pep5, hits give low values 0.959 | locus YMR307W, strain GAS1, hits give low values 0.953 | locus YNL067W, strain RPL9B, hits give low values 1.05 | locus YNL071W, strain lat1, hits give low values 0.993 | locus YNL153C, strain GIM3, hits give low values 1.04 | locus YNL183C, strain NPR1, hits give low values 0.976 | locus YNL209W, strain ssb2, hits give low values 0.992 | locus YNL233W, strain BNI4, hits give low values 1.01 | locus YNL248C, strain rpa49, hits give low values 0.995 | locus YNL250W, strain rad50, hits give low values 1.04 | locus YNL271C, strain bni1, hits give low values 0.999 | locus YNL298W, strain CLA4, hits give low values 0.991 | locus YNL307C, strain MCK1, hits give low values 1.01 | locus YNL322C, strain KRE1 (second series), hits give low values 0.989 | locus YNR049C, strain mso1, hits give low values 0.994 | locus YNR052C, strain pop2, hits give low values 1.02 | locus YOL006C, strain TOP1, hits give low values 0.891 | locus YOL012C, strain htz1 1.11 | locus YOL147C, strain pex11, hits give low values 0.996 | locus YOR001W, strain rrp6, hits give low values 0.981 | locus YOR061W, strain CKA2, hits give low values 0.985 | locus YOR069W, strain VPS5, hits give low values 1.01 | locus YOR070C, strain gyp1, hits give low values 0.988 | locus YOR080W, strain dia2, hits give low values 0.99 | locus YOR083W, strain WHI5, hits give low values 1 | locus YOR106W, strain vam3, hits give low values 0.984 | locus YOR136W, strain idh2, hits give low values 1 | locus YOR144C, strain elg1, hits give low values 1 | locus YOR184W, strain ser1, hits give low values 0.949 | locus YOR231W, strain MKK1, hits give low values 0.998 | locus YOR265W, strain rbl2, hits give low values 1 | locus YOR270C, strain vph1, hits give low values 0.912 | locus YOR290C, strain snf2, hits give low values 0.978 | locus YOR316C, strain cot1, hits give low values 1.01 | locus YPL051W, strain arl3, hits give low values 1.01 | locus YPL078C, strain atp4, hits give low values 0.991 | locus YPL106C, strain sse1, hits give low values 1.01 | locus YPL240C, strain hsp82, hits give low values 0.989 | locus YPL241C, strain CIN2, hits give low values 1 | locus YPL256C, strain CLN2, hits give low values 1.06 | locus YPR119W, strain clb2, hits give low values 1.02 | locus YPR141C, strain kar3, hits give low values 1.01 | locus YPR163C, strain tif3, hits give low values 1 | locus YPR167C, strain met16, hits give low values 1 | strain wtn01, hits give low values 0.976
